# Assay results from PubChem BioAssay.
# Activity calls are given as the source filed them. Unless noted, no rule for the calls is given here.
# How the values were obtained:
# [1] = HepG2 liver cancer cell viability effects, profiling panel, resazurin fluorescence, 24 h, PK04 Diversity Set (AID 1172); conditions: higher = more signal
# [2] = basal S. cerevisiae growth modulation, no modifier, primary screen, OD600, strain BY4716, 24 h, basal condition (AID 1173); conditions: OD600, 24 h, higher = more signal, called active from +8 up or from −8 down
# [3] = MM1S myeloma cell viability, profiling panel, resazurin fluorescence, basal, 24 h, PK04 Diversity Set (AID 1174); conditions: higher = more signal, called active from +8 up or from −8 down;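 also: MM1S multiple myeloma cell line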
# [4] = target: Dihydroorotate dehydrogenase (quinone), mitochondrial (Plasmodium falciparum (isolate 3D7)) (UniProt Q08210); experiment: PfDHODH enzyme inhibitors, primary screen, biochemical, C-terminal His tag, absorbance 600 nm (AID 1175); conditions: DCIP absorbance 600 nm, higher = more signal, called active from +8 up or from −8 down;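 also: recombinant parasite enzyme with a five histidine tag at its C terminus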
# [5] = P. aeruginosa biofilm formation inhibitors, primary screen, strain PAO1, LB-PBS medium, absorbance 600 nm (AID 1176); conditions: P. aeruginosa PAO1 growth/biofilm, A600, 12 h; higher = more signal
# [6] = S. cerevisiae RM11-1a growth modifiers, primary screen, strain RM11-1a, OD600, basal, 24 h (AID 1177); conditions: OD600, 24 h, higher = more signal, called active from +8 up or from −8 down;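 also: cultures grown under basal conditions with no added stressor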
# [7] = E. coli acrAB mutant growth effects, primary screen, E. coli filamentation inducers, strain DRC39, OD650, 24 h (AID 1178); conditions: higher = more signal, called active from +8 up or from −8 down;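 also: growth measured as culture turbidity by optical density at 650 nm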
# [8] = E. coli acrAB mutant growth effects, primary screen, E. coli filamentation inducers, strain DRC39, OD650, 48 h (AID 1179);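 also: screen aims at cell division blockers that make cells filament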; conditions: E. coli DRC39 delta-acrAB growth, higher = more signal, called active from +8 up or from −8 down
# [9] = RPMI8226 myeloma cell viability, profiling panel, resazurin fluorescence, basal, 24 h, PK04 Diversity Set (AID 1180); conditions: higher = more signal;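 also: RPMI8826 multiple myeloma cell line at 5000 cells per well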
# [10] = target: E3 ubiquitin-protein ligase XIAP (Homo sapiens) (UniProt P98170); experiment: XIAP binders, primary screen, biophysical, small-molecule microarray, fluorescence 635 nm (AID 1181); conditions: small-molecule microarray binding, higher = more signal;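 also: score merges 667 nm emission and signal to noise over triplicate slides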
# [11] = test system: XIP peptide (Xip251-270) binding; experiment: small-molecule binders of XIP peptide, primary screen, biochemical, small-molecule microarray, fluorescence 635/667 nm, 0.1 µg/mL protein (AID 1182); conditions: fluorescent protein binding, 635 nm, higher = more signal, called active from +8 up or from −8 down
# XIP peptide (Xip251-270) = experiment: small-molecule binders of XIP peptide, primary screen, biochemical, small-molecule microarray, fluorescence 635/667 nm, 0.5 µg/mL protein (AID 1183); conditions: small-molecule microarray binding, fluorescence 635 nm; higher = more signal
# [12] = Plasmodium falciparum growth inhibition, primary screen, strain 3D7, DAPI fluorescence, 100 nL (AID 1184);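 also: parasites grown inside human red blood cells in medium with human serum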; conditions: P. falciparum 3D7 growth, 3 d, higher = more signal
# [13] = target: Homeobox protein Hox-A13 (Mus musculus) (UniProt Q62424); experiment: inhibitors of HoxA13-DNA binding, primary screen, biochemical, fluorescence polarization, labeled oligonucleotide (AID 1185); conditions: 15 min, higher = more signal, called active from +8 up or from −8 down
# [14] = inhibitors of hydroxyurea-induced Chk1 phosphorylation, primary screen, imaging, HeLa, phospho-Chk1 antibody, percent positive cells (AID 1186); conditions: hydroxyurea-induced phospho-Chk1 immunofluorescence imaging, higher = more signal
# [15] = inhibitors of hydroxyurea-induced Chk1 phosphorylation, primary screen, imaging, HeLa, phospho-Chk1 nuclear intensity (AID 1187); conditions: hydroxyurea-induced phospho-Chk1 immunofluorescence imaging, higher = more signal
# Sequence of E3 ubiquitin-protein ligase XIAP (Homo sapiens) (P98170 whole entry, looked up): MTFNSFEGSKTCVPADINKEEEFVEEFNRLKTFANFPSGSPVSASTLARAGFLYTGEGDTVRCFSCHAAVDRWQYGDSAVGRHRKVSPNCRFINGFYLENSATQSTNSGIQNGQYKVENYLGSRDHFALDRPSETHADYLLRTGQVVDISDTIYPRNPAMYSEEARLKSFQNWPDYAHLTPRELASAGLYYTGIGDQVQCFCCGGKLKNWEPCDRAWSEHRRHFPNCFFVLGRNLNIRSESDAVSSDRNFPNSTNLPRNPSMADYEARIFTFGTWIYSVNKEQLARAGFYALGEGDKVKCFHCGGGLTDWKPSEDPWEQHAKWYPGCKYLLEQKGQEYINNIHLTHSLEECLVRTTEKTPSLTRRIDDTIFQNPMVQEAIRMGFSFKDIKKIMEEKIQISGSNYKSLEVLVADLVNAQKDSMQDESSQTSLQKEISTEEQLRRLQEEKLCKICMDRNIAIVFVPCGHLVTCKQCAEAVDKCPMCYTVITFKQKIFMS
# Sequence of Homeobox protein Hox-A13 (Mus musculus) (Q62424 whole entry, looked up): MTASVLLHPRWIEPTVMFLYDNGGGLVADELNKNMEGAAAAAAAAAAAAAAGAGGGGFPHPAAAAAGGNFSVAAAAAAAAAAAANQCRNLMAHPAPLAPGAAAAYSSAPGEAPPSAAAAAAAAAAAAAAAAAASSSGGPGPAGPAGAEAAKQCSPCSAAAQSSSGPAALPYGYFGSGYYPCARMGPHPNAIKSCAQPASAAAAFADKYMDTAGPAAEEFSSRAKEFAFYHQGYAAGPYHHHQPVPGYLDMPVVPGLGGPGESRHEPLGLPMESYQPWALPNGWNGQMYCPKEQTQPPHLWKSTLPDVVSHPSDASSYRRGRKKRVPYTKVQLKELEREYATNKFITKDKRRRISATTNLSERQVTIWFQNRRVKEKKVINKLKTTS
# Sequence of Dihydroorotate dehydrogenase (quinone), mitochondrial (Plasmodium falciparum (isolate 3D7)) (Q08210 whole entry, looked up): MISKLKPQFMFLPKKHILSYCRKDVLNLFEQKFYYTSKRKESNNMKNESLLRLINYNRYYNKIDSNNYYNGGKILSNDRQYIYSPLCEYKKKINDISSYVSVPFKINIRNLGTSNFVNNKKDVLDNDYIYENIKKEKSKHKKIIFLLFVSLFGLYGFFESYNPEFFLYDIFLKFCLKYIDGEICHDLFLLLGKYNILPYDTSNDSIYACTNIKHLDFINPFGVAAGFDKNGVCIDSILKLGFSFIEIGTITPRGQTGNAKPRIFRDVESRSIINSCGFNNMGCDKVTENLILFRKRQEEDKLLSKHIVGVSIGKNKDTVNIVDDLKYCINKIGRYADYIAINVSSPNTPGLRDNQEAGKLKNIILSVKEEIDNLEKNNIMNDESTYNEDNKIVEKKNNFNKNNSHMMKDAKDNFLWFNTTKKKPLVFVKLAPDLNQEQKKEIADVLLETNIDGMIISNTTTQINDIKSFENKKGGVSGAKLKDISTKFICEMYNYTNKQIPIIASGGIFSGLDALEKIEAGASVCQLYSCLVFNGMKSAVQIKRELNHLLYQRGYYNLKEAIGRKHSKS
SMILES,z-score [1],z-score [2],z-score [3],composite z-score [4],z-score [5],z-score [6],z-score [7],z-score [8],z-score [9],composite z-score [10],composite z-score [11],composite z-score (XIP peptide (Xip251-270)),z-score [12],z-score [13],z-score [14],z-score [15]
CC(C)C[C@H]1NC(=O)C([C@@H](C)OCc2ccccc2)NC(=O)[C@@]23C(=O)N[C@@H](Cc4ccccc4)C2[C@H](C)[C@@]2(C)O[C@H]2C3/C=C/C/C=C\CNC1=O (some centres undefined),-0.662,-0.0256 (inactive),-0.521 (inactive),-0.116 (inactive),0.294 (inactive),-0.3 (inactive),0.12 (inactive),-0.0809 (inactive),-0.0732,0.172,0.304 (inactive),0.22,-2.23,-6.86 (inactive),-0.762 (inactive),-0.732 (inactive)
CCCc1cc2c(n1CCc1ccc(Cl)cc1)C(C)C1CN(C(=O)c3ccccc3)C(C)(C(=O)OC)C21 (centres undefined),-1.19,0.736 (inactive),-2.85 (inactive),-0.823 (inactive),0.659 (inactive),1.09 (inactive),-1.34 (inactive),-1.33 (inactive),-1.98,0.527,-0.573 (inactive),0.201,-1.18,-5.05 (inactive),0.853 (inactive),0.692 (inactive)
C=C(CCCC)/C(=C/C[C@H](OC(=O)c1ccncc1)c1ccccc1OCCO)c1cc(C(=O)OC)ccc1OC,-0.345,0.431 (inactive),0.531 (inactive),-1.36 (inactive),0.297 (inactive),-0.3 (inactive),0.128 (inactive),0.0401 (inactive),1.09,-0.184,0.578 (inactive),0.0792,-3.07,-4.22 (inactive),-1.15 (inactive),-0.733 (inactive)
[N-]=[N+]=Nc1ccccc1[C@@H]1OC(c2ccc(OCCCO)cc2)=N[C@]1(CCS(=O)(=O)c1ccccc1)C(=O)NCC(O)CO (some centres undefined),0.396,0.143 (inactive),0.321 (inactive),0.612 (inactive),0.317 (inactive),0.777 (inactive),0.125 (inactive),0.638 (inactive),-0.315,-0.201,0.0574 (inactive),0.947,-2.21,-3.99 (inactive),0.0401 (inactive),0.225 (inactive)
COC(=O)[C@@]1(Cc2ccc(OC)cc2)[C@H]2c3cc(C(=O)N4CCCC4)n(Cc4c(CO)[nH]cc(C)c4=O)c3C[C@H]2CN1C(=O)c1ccccc1,0.229,0.684 (inactive),0.421 (inactive),-1.21 (inactive),0.548 (inactive),0.124 (inactive),0.153 (inactive),1.17 (inactive),0.572,0.477,1.1 (inactive),0.523,-1.56,-5.39 (inactive),-0.166 (inactive),0.0081 (inactive)
COc1ccc([Si](C)(C)[C@@H]2[C@@H](CC(=O)N(CCO)Cc3ccccc3)O[C@]3(C(=O)N(Cc4ccc(I)cc4)c4ccccc43)[C@H]2C)cc1,-1.42,-0.498 (inactive),-2.27 (inactive),1.07 (inactive),1.1 (inactive),2.45 (inactive),-0.318 (inactive),-0.699 (inactive),-2.52,-0.0658,1.59 (inactive),0.256,-2.2,-2.17 (inactive),-0.168 (inactive),-0.299 (inactive)
CCCCC(O)C1C=CC2C(=O)N(c3ccccc3)C(=O)C2N1Nc1ccccc1 (centres undefined),0.281,-1.67 (inactive),-0.125 (inactive),0.477 (inactive),-0.0625 (inactive),0.632 (inactive),-0.407 (inactive),0.483 (inactive),-0.0096,0.366,0.145 (inactive),0.137,-0.0871,-4.11 (inactive),0.385 (inactive),0.283 (inactive)
COC(=O)[C@@]1(Cc2ccc(OC)cc2)[C@H]2c3cc(C(=O)N4CCCC4)n(CCn4cc([N+](=O)[O-])nc4C)c3C[C@H]2CN1C(=O)c1ccccc1,-0.916,0.477 (inactive),-1.72 (inactive),-0.329 (inactive),2.04 (inactive),-0.123 (inactive),-0.784 (inactive),-0.552 (inactive),-1.65,0.111,1.13 (inactive),0.359,-1.73,-2.67 (inactive),1.65 (inactive),1.22 (inactive)
CN(C)CCCC[C@@H]1NC(=O)[C@@H]2C[C@H](C(=O)NCCCCCN)[C@H](c3cccc(OCCO)c3)N2C1=O,0.881,-0.985 (inactive),1.49 (inactive),-0.417 (inactive),0.531 (inactive),-2.59 (inactive),2.01 (inactive),2.02 (inactive),0.819,-0.184,1.14 (inactive),0.898,-0.0568,-1.29 (inactive),-0.523 (inactive),0.0431 (inactive)
